Laboratory results as given in ChEMBL document CHEMBL4513216, “Probing the Open Global Health Chemical Diversity Library for Multistage-Active Starting Points for Next-Generation Antimalarials” (ACS Infect Dis, 2020).
Among all 69,000 compounds or so, about 8,600 (12%) showed an effect of 50% or more. The sample holds strong results, similar compounds and a random draw of the others, so the mix is not that of the screen.

Test system: Plasmodium berghei
Experiment: Screen against P. berghei liver stage (PbLuc), transformed with Luciferase, at 10uM
Assay type: functional, HepG2
Settings: tested at 10 uM

Compound	INHIBITION
Cc1nc(CN2CCOC3(CCCC3)C2)no1	42.5%
O=C(c1cccc(Cn2ccnc2)c1)N1CCCC(n2ccnc2)C1 (stereo not drawn)	22.3%
CC(=O)CN1CC2(CCNCC2)COc2ccccc2S1(=O)=O	26.3%
Cc1nc(CC(=O)N2CCc3nc(-c4cnccn4)nc(O)c3C2)cs1	59.3%
O=S(=O)(Nc1cnc(N2CCCC2)nc1)c1ccc(C(F)(F)F)cc1	37.3%
CC(C)(C)CC(=O)NCC(=O)Nc1ccn(Cc2ccccc2)n1	21.6%
CCN(CC)C1CCN(C(=O)c2cc(-n3cccn3)ccc2Cl)CC1	14.6%
Cc1noc(C)c1-c1cccc(C2CCCNC2)n1 (stereo not drawn)	-57.4%
COCCC(=O)Nc1ccnc(Oc2ccccc2)c1	-30%
O=C1CCCN1Cc1nnc2n1CCN(Cc1ccco1)CC2	-8.23%
CO[C@H]1CCN(S(=O)(=O)c2cccs2)[C@H]1Cc1ccncc1	7.77%
CCOC(=O)CCC(=O)N1CCC(Oc2ccc(C(F)(F)F)cn2)CC1	32.4%
CCn1nccc1CNC(=O)C1CCCO1 (stereo not drawn)	17%
CC(C)Nc1nc2c(s1)C(=O)CN(C(=O)NCCc1ccccc1)C2	-7.79%
O=C1N(c2cccnc2)CCC12CCCN(Cc1ccoc1)C2 (stereo not drawn)	-29.3%
CCN(CC)Cc1ccc(C(=O)N2CCN(CC(C)O)CC2)o1 (stereo not drawn)	21.5%
Cn1nc(C(=O)NC2(c3ccc(Cl)cc3)CCCC2)ccc1=O	6.67%
COCCN(CCN(C)C)C(=O)NC1CC1	7.25%
O=C(NC1CCN(c2cccc(OC(F)(F)F)c2)C1=O)C1CCC1 (stereo not drawn)	34.6%
CCc1ncc2c(n1)CN(c1cc(N3CCN(C)CC3)nc(N)n1)C2	19.7%
O=C(NCC1CCN(CCc2ccccc2)C1)NCC1(O)CCC1 (stereo not drawn)	53.8%
CCOc1ccc(Cl)c(C(=O)N2CCCC(N3CCCC3)C2)n1 (stereo not drawn)	23.3%

Compound	INHIBITION
c1cnc(N2CCCC(c3cncc(-n4ccnc4)n3)C2)nc1 (stereo not drawn)	15.9%
NS(=O)(=O)CCNC(=O)C1(c2ccccc2)CC1	19.6%
COCC(=O)N(C)Cc1nc(N2CCCC2)ncc1-c1ccncc1	52%
Cc1noc(C)c1CN1CCc2nn(C(C)C)c(=O)cc2C1	54.4%
COc1cccc(S(=O)(=O)NC(=O)COC2CCCCC2)c1	1.78%
O=C(CN1CCCS1(=O)=O)Nc1ccc(OC2CCCC2)c(Cl)c1	-6.94%
CCOc1ccc2[nH]c(=O)c(CN(C)CCc3cn[nH]c3)cc2c1	54.4%
CN(Cc1nc(C2CC2)no1)C1CCCN(c2cccnn2)C1 (stereo not drawn)	53.5%
Cc1n[nH]c(C)c1-c1nccnc1CC1CCNC1 (stereo not drawn)	25%
CCc1nc(N2CCN(c3ncccn3)CC2)c2cnn(C)c2n1	-3.55%
Fc1cccc(-c2nc(CN3CCCC3Cn3cncn3)co2)c1 (stereo not drawn)	7.12%
COc1cccc(C(=O)NCc2ccccc2S(=O)(=O)N(C)CCO)c1	78.1%
CC(=O)Nc1cccc(C(C)NCC2CCS(=O)(=O)CC2)c1 (stereo not drawn)	25.8%
CC(=O)Nc1ccc(CNCc2ccc(CS(C)(=O)=O)cc2)cc1	38%
Cn1cc(-c2nnc3sc(C4CCC4)nn23)cn1	25.2%
CCOc1ncnc2c1CCN(Cc1cccs1)CC2	36.2%
COc1ccc(OC)c(C(C)NC(=O)c2nn(C)c(C)c2Br)c1 (stereo not drawn)	-1.84%
CC(C)[C@@H]1CN(C(=O)CN(C)Cc2ccccc2)C[C@H]1C(=O)O	47.9%
COCCN1CCCC2(CCN(c3ncc(Cl)cc3Cl)C2)C1=O (stereo not drawn)	-5.8%
Cc1nn(C)c(C)c1-c1cnc(CC2CCNCC2)cn1	21.1%
CCCn1cc(-c2cc(-c3cnc(OC)nc3)c(C#N)c(N)n2)c(C)n1	25.1%
Cc1cc(CN2CCC(CNS(=O)(=O)c3ccc(C)s3)CC2)c(C)o1	49.7%

Compound	INHIBITION
Cn1cc(CN2CCC(c3cc(CCO)[nH]n3)C2)cn1 (stereo not drawn)	39.8%
Cc1cc(=O)n(CC(=O)NCC2CCCO2)c(-c2cccc(Cl)c2)n1 (stereo not drawn)	33.5%
COc1cc(N2CC[C@@H]3O[C@H](C(=O)NCC4CC4)C[C@@H]32)ncn1	-22.1%
Cc1n[nH]c(SCC(=O)NC(c2ccccn2)C(C)C)n1 (stereo not drawn)	58.7%
CSc1ccc(C2SCC(=O)Nc3c2c(=O)[nH]n3C2CCOCC2)cc1 (stereo not drawn)	52.1%
CC(C)Cc1cc(C(=O)N2CCC(N3CCCC3)CC2)cc(O)n1	24.4%
O=C(Nc1cccc(CNCc2cccs2)c1)C1CC1	20.5%
Cc1ccc(OCCSCCn2nc3ccccn3c2=O)cc1	22%
O=C(NC1CCc2ccccc2C1)C1CCN(Cc2ccco2)CC1 (stereo not drawn)	31%
Cc1cc(C)c2ncc(C#N)c(N3CCS(=O)(=O)CC3)c2c1	36.3%
Cc1cnn(CC(C)NCc2ccncc2)c1 (stereo not drawn)	-17.6%
COc1ncc(CN2C[C@@H]3C[C@@H](O)CN3C[C@@H]2Cc2ccccc2)cn1	33.8%
CC(C)N(Cc1ccccn1)C(=O)CCC(=O)c1ccccc1	34.1%
COC(=O)NCc1cc2n(n1)CCCN(C(C)=O)C2	9.3%
Cc1cc(NC(=O)CN2CCn3c(nnc3C(C)C)C2)on1	-0.219%
CC(Cn1cccn1)NCc1nc(-c2ccccc2Cl)no1 (stereo not drawn)	25.1%
c1ccc2oc(C3CCN(Cc4ncon4)CC3)nc2c1	15.2%
CNS(=O)(=O)CCCN1CCCCCC1c1ccc(C)o1 (stereo not drawn)	23.3%
CN(C)CCCn1ccnc1C1CCCN(c2ncc(Cl)cc2F)C1 (stereo not drawn)	17.5%
CCN1CC[C@]2(CN(C(=O)[C@H]3CCCO3)C[C@H]2c2ccccc2)C1=O	52.3%
CCCc1cc(CNC2CCN(c3nc4ccccc4s3)CC2)on1	67.8%
CC(O)CN1CCN(C(=O)c2ccn(-c3ccccc3Cl)n2)CC1 (stereo not drawn)	-12.2%

Compound	INHIBITION
O=C(Nc1cnccn1)[C@H]1CC[C@@H]2[C@@H](CCN2Cc2ccccn2)O1	-5.08%
CCN(Cc1ccoc1)C(=O)NC1CCN(CC=C(C)C)CC1	57.2%
COC(=O)c1cccnc1N1CCC(Oc2cccc(F)c2)CC1	58.4%
CCCN(Cc1cnc2ccccc2n1)Cc1ccccc1OC	61.9%
O=C(CCCOc1ccccc1F)Nc1cc[nH]n1	11.5%
CCc1noc(CNc2ccc(CC(=O)N3CCSCC3)cc2)n1	28.5%
CN(C)c1nc2c(c(N3CCC4(CC3)CNC(=O)C4)n1)CCCC2	84.5%
Cc1nc(C)n(CCNC(=O)C(C)n2ccnc2C(C)C)n1 (stereo not drawn)	-23.7%
COCC1CCCN(C(=O)c2ccccc2NCc2cccnc2)C1 (stereo not drawn)	18.9%
COc1cccc(OC2CN(C(=O)c3cc(CC(C)C)nn3C)C2)c1	79.2%
CC(=O)N1CC[C@@H]2CN(Cc3ccncc3)S(=O)(=O)[C@@H]2CC1	-10.5%
CCS(=O)(=O)c1ccc2oc([C@H]3CCN(Cc4cccnc4)C3)nc2c1	19.8%
COCC(=O)N1CCCC(COc2ccccc2C)C1 (stereo not drawn)	-4.37%
Cn1cc(C(C)(O)CNc2ccc(Cl)c(C#N)n2)cn1 (stereo not drawn)	-10.7%
Cc1[nH]ccc1C(=O)N[C@H]1CN(CCO)C[C@@H]1C1CC1	9.89%
CCOc1ccc(C(=O)N2C[C@@H]3CC[C@H]2CN(C(=O)C2CCC2)C3)cc1	30.3%
O=C(NC[C@H]1C[C@@H]2CN(C(=O)c3ccno3)C[C@@H]2O1)C1CCC1	70.4%
O=C(NC1COC2(CCN(Cc3ccccn3)CC2)C1)c1ccccn1 (stereo not drawn)	-8.69%
Cc1cccc(CN2CCOCC2c2[nH]ncc2C)n1 (stereo not drawn)	31.9%
CCCNC(=O)Nc1cc2c(cc1SC)OCCO2	8.47%
c1cc(-c2cncnc2)cc(-c2ccn(CC3CCNC3)n2)c1 (stereo not drawn)	46.4%
CC[C@@H]1N(CC2CCC2)CCC[C@]12CCC(=O)N2Cc1ccncc1	-8.51%

Compound	INHIBITION
Cc1nnc(N2C[C@H](OCC3CCCC3)[C@H]3OCCC[C@H]32)s1	-34.7%
Cc1ccccc1C(C#N)NC(=O)CCCOc1cccnc1 (stereo not drawn)	31.2%
CC(C)CNC(=O)CN(C)S(C)(=O)=O	40.7%
FC(F)(F)Oc1ccc(-c2noc([C@@H]3Cc4nc[nH]c4CN3)n2)cc1	64.8%
Cc1cnc(C)c(N2CCN(CCCc3[nH]nc(C)c3C)CC2)n1	30.3%
O=C(c1ccc(Cl)s1)N1CCCn2nc(CN3CC[C@H](F)C3)cc2C1	45%
Fc1ccc2c(c1)C1(CCNCC1)CC2OCC1CC1 (stereo not drawn)	-5.63%
CC(=O)N1CCC2(C1)C(=O)N(CC1CC1)c1ccccc12 (stereo not drawn)	-19.6%
COCC1Cn2nnc(-c3cnn(C)c3)c2CN1Cc1ccsc1 (stereo not drawn)	33.4%
CC(C)(O)CCc1cccc(C(=O)N2CCC[C@H]2CN2CCCC2)c1	1.56%
O=C(Cc1cccc(O)c1)N1CCCC(OCc2cccnc2)C1 (stereo not drawn)	36.2%
CN(C)c1ccc(CNC(=O)Nc2ccc(S(C)(=O)=O)nc2)cc1	-24.75%
O=C(c1sccc1Cl)N1CCC(Cn2cc(CO)nn2)CC1	10.7%
CC(C)c1cc(NCc2csc(C(C)C)n2)nc(N)n1	58%
COc1ccc(NC(=O)N2CCCC2c2ccco2)c(OC)c1 (stereo not drawn)	41.5%
CC1COCCN1C(=O)NCCn1ccnc1 (stereo not drawn)	-3.94%
CCN1CCC(c2nc3ccc(NC(C)C)cn3n2)CC1	26.4%
Cn1nccc1C(=O)N1CCC2(CC1)COC(COc1ccccn1)C2 (stereo not drawn)	8.64%
O=C(Nc1nc2c(s1)CN(S(=O)(=O)C1CC1)CC2)c1cccc(Cl)c1	26%
Cn1cnc2c1C(C(=O)N1CCCO1)N(C(=O)c1ccccc1)CC2 (stereo not drawn)	70.4%
